In the library only some 4.7% were active in any assay of this set; here they are far more common.
D1 agonist: agonists of human D1 dopamine receptor; 360,000 tested, 1% active; HEK293 T-REx D1 cells, calcium flux, agonist mode; activation, % at 2 µM
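Agonism was scored from calcium flux recorded over 180 s (1 read/s) after pintool compound addition, following a 10-cycle baseline. Cells were inducible force-coupled HEK293 TREx D1, plated overnight at 30 C and loaded with no-wash calcium dye.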
D1 antag: antagonists of human D1 dopamine receptor | activity change, negative = inhibition, % at 10 µM | 360,000 tested, 3.2% active | P21728 | HEK293 TREx D1 cells, calcium flux, dopamine EC80; hits give low values; in the data active = activity change below about -30%
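Calcium flux readout: force-coupled, inducible Hek293 Trex D1 line, cells induced overnight at 30 C with tetracycline, dye-loaded 30–90 min at RT. Antagonism scored against EC80 dopamine challenge given 180 s after compound.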
TRHR enhancer: TRH receptor (human) allosteric enhancement; P34981; TRHR cells, fluo-8 calcium fluorescence, EC20 TRH enhancement; enhancement, % at 2 µM; 360,000 tested, 0.66% active; in the data active = enhancement above about 30%
Target sequence (P34981 whole entry, looked up): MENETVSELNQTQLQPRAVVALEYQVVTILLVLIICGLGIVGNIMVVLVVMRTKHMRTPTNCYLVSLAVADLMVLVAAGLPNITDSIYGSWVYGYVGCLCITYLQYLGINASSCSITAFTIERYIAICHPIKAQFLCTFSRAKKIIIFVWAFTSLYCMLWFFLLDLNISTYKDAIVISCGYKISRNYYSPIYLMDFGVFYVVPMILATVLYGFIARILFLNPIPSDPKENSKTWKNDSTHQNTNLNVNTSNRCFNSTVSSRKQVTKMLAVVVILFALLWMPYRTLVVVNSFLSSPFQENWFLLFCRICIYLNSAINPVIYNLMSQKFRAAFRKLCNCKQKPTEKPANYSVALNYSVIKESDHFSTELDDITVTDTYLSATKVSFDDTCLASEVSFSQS
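TRHR-expressing cells loaded with fluo-8 calcium dye were read kinetically (ex 480/em 530) during compound addition, then stimulated with an EC20 of TRH (10 nM final). Enhancement of the Gq-mediated intracellular calcium response was scored.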
D1 potentiator: human D1 dopamine receptor positive modulation | P21728 | HEK293 TREx D1 cells, calcium flux, dopamine EC20 potentiation | potentiation, % at 10 µM | 360,000 tested, 0.036% active | AID 504651; in the data active = potentiation above about 30%
TRHR ag: TRH receptor (human) agonism. P34981. TRHR cells, calcium flux fluo-8, FDSS agonist mode. activation, % at 2 µM. 360,000 tested, 0.18% active. AID 493084
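Fluo-8-loaded TRHR cells; 10 s baseline, compound added, kinetic Ca2+ fluorescence read 1/s, agonist mode.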
Of the large screens only hits and unclear results are named; the others gave an inactive call. Rule as the data show it, unless noted: active = activation above about 30%; inactive = the rest.

COC(=O)Cc1ccc(NC(=O)c2ccc3c(c2)C(=O)N(CC2CCCO2)C3=O)cc1 (stereo not given)	none
COc1ccc(-c2nc3n(n2)C(c2ccc(OC)cc2)C(C(=O)Nc2cccnc2)=C(C)N3)cc1 (stereo not given)	none
COc1ccc(CNC(=O)COC(=O)c2n[nH]c3ccccc23)cc1	none
COc1ccc(NC(=O)CC2C(=O)N(c3ccc(F)cc3)C(=O)N2Cc2cccnc2)cc1 (stereo not given)	none
Cc1nn(Cc2noc(C(=O)NCc3cccc(F)c3)n2)c(C)c1Br	none
COC(=O)CCCCCCCCCCN1CCCCC1	none
Cc1ccc(-c2c(C(=O)N/N=C/c3cccs3)nnn2-c2nonc2N)cc1	D1 agonist 76
Cc1c(C)n(Cc2ccccc2)c2ccc(C(=O)N3CCN(c4ccc(F)cc4)CC3)cc12	D1 antag -74
CSc1nn(Cc2ccccc2C)c(NC(C)=O)c1S(=O)(=O)c1ccc(C)cc1	D1 antag -33
COC(=O)C1=C(C)Nc2ncnn2C1c1ccc(OCc2ccccc2)cc1 (stereo not given)	D1 antag -37.7
O=C(CCn1c(=O)c2cccn2c2cccnc21)NCc1cccc(Br)c1	none
O=C(Cc1ccccc1)Nc1cccc([N+](=O)[O-])c1	none
Cc1cccc(NC(=O)CSc2nc(C3CCCC3)nc3c2c(=O)n(C)c(=O)n3C)c1C	none
COc1ccccc1N1CCN(CCCNC(=O)c2cnn(-c3ccc(C)c(C)c3)c2C2CCN(C(=O)OC(C)(C)C)CC2)CC1	none
Cc1ccc(-c2nnc(Nc3cccc(Br)c3)c3ccccc23)cc1S(=O)(=O)N1CCN(C)CC1	none
CCc1nc2ccc(C(=O)NCCc3ccc(OC)cc3OC)cc2nc1CC	none
CCOC(=O)/C(=C\C=C1/Sc2cc(OCC)c(OCC)cc2N1CC)C(C)=O	D1 agonist 329.2, D1 antag -43.4, TRHR ag 159.5
Cc1ccccc1Cn1ccc(NC(=O)c2cnn3c(C(F)(F)F)cc(-c4ccco4)nc23)n1	D1 antag -57
Cc1ccc(Cl)cc1NC(=O)c1ccc2nc(CCc3ccccc3)oc2c1	none
CCN(CC)c1nc2c(S(=O)(=O)c3ccc(C)cc3)nnn2c2ccsc12	none
CC1CN(C(=O)C(C)N2CCN(c3ccccc3Cl)CC2)CC(C)O1 (stereo not given)	D1 antag -36.8
COc1ccc(CN2CC34C=CC(O3)C(C(=O)O)C4C2=O)cc1 (stereo not given)	D1 antag -57.6 (no result: D1 potentiator)
CCOC(=O)CSc1nc2ccc(N)cc2s1	none
Cc1cc(=O)[nH]c(N2CCCNCC2)n1	none
Cc1ccc(NCc2ccccc2-c2nnc(-c3ccccc3Cl)o2)c(C)c1	none
O=S(=O)(c1ccc(Br)cc1)N1CCN(S(=O)(=O)c2ccc3c(c2)OCCO3)CC1	none
CCOC(=O)c1ccc(N2NC(=O)/C(=C/c3ccc(OC(=O)c4ccco4)c(OC)c3)C2=O)cc1	none
Cc1ccc(CN(Cc2cccn2-c2nnc(N3CCCC3=O)s2)C(=O)Nc2ccccc2Cl)cc1	D1 antag -69
Cc1ccc(Cn2ccc(NC(=O)c3cc(-c4ccc(Cl)c(Cl)c4)on3)n2)cc1	none
COc1ccc(C(=O)c2ccc(OC)cc2OC)cc1	D1 antag -49
Cc1cc(C)nc(NS(=O)(=O)c2ccc(NC(=O)COc3ccc(Cl)cc3C)cc2)n1	D1 antag -49
Cc1ccc(/C=C(\C#N)C(=O)Nc2cccc(Br)c2)o1	none
O=C(Nc1ccc(Cl)cc1)N1CCC(c2nc(-c3cccs3)no2)CC1	D1 antag -46
CC(Oc1ccc(Cl)cc1Cl)C(=O)NCCN1CCOCC1 (stereo not given)	none
Cc1ccc2c(CC(=O)Nc3ccc(S(=O)(=O)N4CCCCC4)cc3)coc2c1	D1 antag -73
CN1CCN(c2ncc(CN3C(=O)c4ccccc4C3=O)s2)CC1	none
COc1ccccc1NC(=O)COC(=O)c1c[nH]c2ccccc12	none
COc1ccc(OCC(=O)Nc2ccc(C(=O)OCc3cc(=O)n4nc(C)sc4n3)cc2)cc1	none
COc1ccc(-c2noc(CSc3nnc(C)n3-c3cccc(C)c3)n2)cc1	D1 antag -34
Cc1cc(C(=O)NCc2ccccc2Cl)c2c(C)nn(-c3cccc(F)c3)c2n1	none
O=C(O)CCc1ccc(-c2ccccc2)n1-c1cccc(Br)c1	none
COc1cc(/C=C2\C(=N)N3N=C(S(C)(=O)=O)SC3=NC2=O)ccc1OCCOc1ccccc1C	TRHR enhancer 35
CC(=O)Oc1c(C)cc(Cl)cc1C(=O)Nc1ccc([N+](=O)[O-])cc1Cl	D1 agonist 33.7
COc1ccc(C)cc1Nc1n[n+](-c2ccccc2)c(-c2ccc(NC(C)=O)cc2)s1	D1 antag -31.3
COc1ccc([N+](=O)[O-])cc1/C=N/NC(=O)CNC(=O)C(c1ccccc1)c1ccccc1	D1 antag -32
Cc1c(C)n(Cc2ccccc2)c2ccc(C(=O)NCc3ccco3)cc12	D1 antag -70
O=C(NCCCN1CCN(c2ccccc2F)CC1)c1ccc2nc(CCc3ccccc3)oc2c1	D1 antag -31
O=C1Nc2ccc(S(=O)(=O)NCCCO)c3cccc1c23	none
CCCN1CCc2c(sc(NC(=O)c3ccc(S(=O)(=O)N(C)c4ccccc4)cc3)c2C(=O)NC)C1	D1 agonist 63
COc1ccc(S(=O)(=O)N(C)CC(=O)N2CCOCC2)cc1	none
COc1ccc(C2N3CC4(C)CN2CC(C)(C3)C4O)cc1OC (stereo not given)	TRHR enhancer 31
CC(Sc1nc2ccccc2n1C)C(=O)Nc1ccc(N2CCOCC2)cc1 (stereo not given)	none
Nc1nc(Cl)cc(NCCc2ccc(O)cc2)n1	none
COc1ccccc1-c1ccc(SCc2ccccc2)nn1	none
O=Cc1ccc(N2CCCC2)o1	none
Cc1cc(C)c2nc(-c3cccc(Cl)c3)c(C)c(C(=O)N3CCOCC3)c2c1	TRHR enhancer 32.7
COC(=O)CCC(=O)NC(=S)Nc1sc(C)c(C)c1C(N)=O	none
Cc1ccc(Cl)cc1-n1ncc2c(NCc3ccc(F)cc3)ncnc21	D1 agonist 77, D1 antag -61
COc1ccc(C(=O)C[n+]2cccc(Br)c2)cc1	none
O=C(CSc1ccc(Cl)cc1)c1ccco1	TRHR enhancer 35.6
CSc1ccc(CCNC(=O)c2cc3c(-c4ccccc4F)nn(C)c3s2)cc1	none

Screening data deposited in PubChem BioAssay by National Center for Advancing Translational Sciences (NCATS).
